Screening results from PubChem.
Rows were chosen to be rich in hits. Some 2.2% of all compounds tested hit in one or more screens of this group.
Shn3 inh set2 – Schnurri-3 reporter inhibition in Clone20 osteoblasts; Clone20 osteoblast Shn3 3'UTR firefly luciferase, 24 h; inhibition, % at 12.5 µM; hit rate 0.52% among 360,000; AID 588674;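 active means mean inhibition of at least 75% with every replicate also reaching 75%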;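 further: 0% = median of neutral control wells and 100% = pilot-screen positive control compound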
CSC inhib – blocks cancer stem cells; cancer stem cell-like cells viability, luminescence; hit rate 1.1% among 300,000; inhibition, % at 7.5 µM; AID 2717; in the data active means inhibition above about 75%; tested in HMLE shEcad cells
Calb FLC – affects C. albicans growth with fluconazole; C. albicans CaCi-2 (fluconazole-resistant clinical isolate) + fluconazole, Alamar Blue growth, 48 h; AID 1979; hit rate 0.57% among 300,000; growth inhibition, % (no concentration beside the values);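 active means growth inhibition above about 58% in most replicates, limit read from the data, passing the limit was not always enough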;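 further: all wells also contain fluconazole at 8 µg/ml as a sub-toxic cotreatment; 0% = median of DMSO wells and 100% = median of geldanamycin control wells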
PfHsp90 yeast 2 – growth inhibition of yeast expressing Plasmodium Hsp90 | S. cerevisiae expressing PfHsp90, BacTiter-Glo ATP, 48 h; yeast lacking PDR1 and PDR3 efflux regulators | inhibition, % at 9.4 µM | hit rate 0.32% among 310,000 | AID 504621;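 active means every replicate shows inhibition above about 80%, whatever the replicate mean, limit read from the data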;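 further: 0% = DMSO neutral controls and 100% = 20 µM radicicol positive controls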
Beta apoptosis – blocks beta cell apoptosis. protection from apoptosis, % (no concentration beside the values). hit rate 0.8% among 300,000. INS-1E cytokine-induced death, ATP luminescence, 48 h; percent of positive-control rescue, neutral wells zero;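 active means Every replicate reaches about 75%, or at least half do and their mean reaches it too, limit read from the data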;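 further: 0% = cytokine-treated negative control wells and 100% = positive control rescue; higher means more ATP so stronger rescue from cytokine killing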
Numbers without * were called inactive.

CC1=CC(=O)C(C(C)C)=C/C1=N/OS(=O)(=O)c1ccccc1 was read as Shn3 inh set2 18, CSC inhib inconclusive, Calb FLC inconclusive, PfHsp90 yeast 2 110* and Beta apoptosis 105*.
Screening COCCNC(=O)C1CCCN(C(=O)c2cccnc2Oc2ccccc2)CC1 (stereo not given) returned Shn3 inh set2 7.
COC(=O)c1ccc(NS(=O)(=O)c2cc(-c3cc(C)no3)ccc2OC)cc1 was read as Shn3 inh set2 -11, CSC inhib 61, Calb FLC 88*, PfHsp90 yeast 2 -36 and Beta apoptosis 17.
Screening COc1ccc(-c2csc(C(C)(O)c3cccc(F)c3)n2)cc1 (stereo not given) returned Shn3 inh set2 -1.
For O=C(NCc1cccnc1)c1cc(-c2ccco2)on1 the results were Shn3 inh set2 -31, CSC inhib -9, Calb FLC -6, PfHsp90 yeast 2 -26 and Beta apoptosis 101*.
CC(C)OC(=O)c1ccc2ccc(-c3ccccc3)nc2c1 was read as Shn3 inh set2 -46.
Screening CC(=O)Nc1cc(OC(C)=O)c2nonc2c1OC(C)=O returned Shn3 inh set2 -4, CSC inhib 106*, PfHsp90 yeast 2 -7 and Beta apoptosis -3.
For Cc1ccc(OCC(=O)N/N=C\c2c(C)[nH]n(-c3ccccc3)c2=O)c([N+](=O)[O-])c1 the results were Shn3 inh set2 68, CSC inhib 16, Calb FLC 106*, PfHsp90 yeast 2 -12 and Beta apoptosis 87*.
`O=C(NCc1ccco1)c1ccccc1NS(=O)(=O)c1ccc(Br)s1` gave Shn3 inh set2 -18, CSC inhib 26, Calb FLC 108* and Beta apoptosis 14.
Screening O=C(CCN1CCc2ccccc2C(c2ccccc2)C1)c1ccc2c(c1)OCCO2 (stereo not given) returned Shn3 inh set2 47, CSC inhib 26, Calb FLC -19, PfHsp90 yeast 2 138* and Beta apoptosis -38.
`C[C@@H]1CN([C@H](C)CO)S(=O)(=O)c2ccc(Br)cc2O[C@H]1CN(C)S(C)(=O)=O` gave Shn3 inh set2 -13.
`O=C(O)C1C2OC(C(Br)C2Br)C1C(=O)O` (stereo not given) gave Shn3 inh set2 0 and PfHsp90 yeast 2 19.
CCC(=O)/C=C1/Sc2ccccc2N1CC was read as Shn3 inh set2 14, CSC inhib -3, Calb FLC -17, PfHsp90 yeast 2 -8 and Beta apoptosis 7.
`c1cc2c3c(cccc3c1)C(N1CCOCC1)=N2` gave Shn3 inh set2 13, CSC inhib -15, Calb FLC 3, PfHsp90 yeast 2 -15 and Beta apoptosis -4.
Screening OCC1CCCCN1CCNCc1cn[nH]c1-c1cccc2ccccc12 (stereo not given) returned Shn3 inh set2 -34, CSC inhib -7, Calb FLC -5, PfHsp90 yeast 2 1 and Beta apoptosis 2.
Screening C=C(C)COc1ccc(-c2nc(N)ncc2-c2ccc(Cl)cc2)c(O)c1 returned Shn3 inh set2 -9, CSC inhib 104*, Calb FLC -5, PfHsp90 yeast 2 -18 and Beta apoptosis 2.
`CC(C)Nc1nc(NNc2nc(Cl)nc(NC(C)(C)C)n2)nc(NC(C)C)n1` gave Shn3 inh set2 12, CSC inhib -7, Calb FLC -14 and Beta apoptosis -1.
Screening Cc1ccc(N=Nc2ccc(O)c3ncccc23)cc1C returned Shn3 inh set2 54, CSC inhib 1, Calb FLC 9, PfHsp90 yeast 2 -58 and Beta apoptosis -6.
O=S(=O)(c1ccc(Cl)cc1)N1CCN(c2ncnc3sccc23)CC1 was read as Shn3 inh set2 83, CSC inhib 12, PfHsp90 yeast 2 -30 and Beta apoptosis 83*.
C=C(C)Cn1c(SCC)nc2ccccc2c1=O was read as Shn3 inh set2 -6, CSC inhib 40, Calb FLC 3, PfHsp90 yeast 2 10 and Beta apoptosis 0.
Cc1ccc(NC(=O)CNC2CCCCC2)cc1Cl was read as Shn3 inh set2 0, CSC inhib 6, Calb FLC 3, PfHsp90 yeast 2 -3 and Beta apoptosis -6.
For CCOc1ccc(OCC(=O)Nc2cc(Cl)ccc2-n2cncn2)cc1 the results were Shn3 inh set2 -2.
CCCCN(CCCC)C(=S)N/N=C/c1c(C)[nH]n(-c2ccccc2)c1=O was read as Shn3 inh set2 55, CSC inhib -1, Calb FLC 62, PfHsp90 yeast 2 -17 and Beta apoptosis 87*.
`COc1ccc(-c2nc3ncccc3o2)cc1NC(=O)c1ccco1` gave Shn3 inh set2 11, Calb FLC -10, PfHsp90 yeast 2 7 and Beta apoptosis 5.
`S=c1[nH]nc(-c2cccc(Cl)c2)n1/N=C/c1ccc(-c2ccccc2Br)o1` gave Shn3 inh set2 1, CSC inhib 15, Calb FLC -9, PfHsp90 yeast 2 -61 and Beta apoptosis 6.
Screening COc1cc(/C=N/Nc2ccc(F)cc2F)cc(OC)c1O returned Shn3 inh set2 2, CSC inhib 95*, Calb FLC -24, PfHsp90 yeast 2 4 and Beta apoptosis -7.
Cc1nn(-c2ccccc2)c(C)c1C(=O)N1CCN(S(=O)(=O)c2ccccc2)CC1 was read as Shn3 inh set2 -7, CSC inhib -3, PfHsp90 yeast 2 -2 and Beta apoptosis -1.
`O=C(CCc1ccccc1)NNC(=O)c1ccc(Cl)cc1` gave Shn3 inh set2 18, CSC inhib -14, Calb FLC 2, PfHsp90 yeast 2 5 and Beta apoptosis -1.
Screening Cc1[nH]c2ccccc2c1/C=N/NC(=O)C1CC1(c1ccccc1)c1ccccc1 (stereo not given) returned Shn3 inh set2 1, CSC inhib 116*, Calb FLC -9, PfHsp90 yeast 2 9 and Beta apoptosis 26.
For CC(C)=CCc1cc([C@@H]2COc3c(ccc4c3C=CC(C)(C)O4)C2)c(O)cc1O the results were Shn3 inh set2 92*, CSC inhib -5, Calb FLC 31, PfHsp90 yeast 2 105* and Beta apoptosis 15.
`CCOc1ccc(OCc2ccc(C(=O)NN=Cc3ccc[nH]3)cc2)cc1` gave Shn3 inh set2 82, CSC inhib 92*, PfHsp90 yeast 2 -13 and Beta apoptosis 123*.
For COCCNC(=O)C(NC(=O)C1CCC(C)CC1)C(C)C (stereo not given) the results were Calb FLC 3, PfHsp90 yeast 2 -12 and Beta apoptosis -2.
For CC1=NN(c2nc(-c3ccc(Cl)cc3)cs2)C(=O)C1 the results were Shn3 inh set2 -4, CSC inhib 123*, Calb FLC 1, PfHsp90 yeast 2 -17 and Beta apoptosis -5.
